Data taken from PubChem BioAssay.

test: probe aNOTCH2 binding on compound microarray – biochemical, small-molecule microarray, 635/667 nm fluorescence, primary screen (AID 1121); conditions: higher = more signal;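 also: score merges feature fluorescence read at 667 nm with its signal to noise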

| SMILES | composite z-score |
| --- | --- |
| COCCOC(=O)N1C(=O)[C@@]2(c3ccccc31)[C@H](c1ccc(O)cc1)N1[C@H](c3ccccc3)[C@H](c3ccccc3)OC(=O)[C@H]1[C@@H]2C(=O)Nc1nc2ccccc2s1 | -0.0956 |
| NC(=O)NCC#Cc1ccc2c(c1)[C@]1(C(=O)N2)[C@H](C(=O)Nc2nc3ccccc3s2)[C@H]2C(=O)O[C@H](c3ccccc3)[C@H](c3ccccc3)N2[C@@H]1c1ccccc1OCCO | 0.0196 |
| COCCOC(=O)N1C(=O)[C@@]2(c3ccccc31)[C@H](c1ccccc1OCCO)N1[C@H](c3ccccc3)[C@H](c3ccccc3)OC(=O)[C@H]1[C@@H]2C(=O)N1CCN(c2ncccn2)CC1 | -0.0756 |
| COC(=O)[C@@]1(Cc2ccc(F)cc2)[C@H]2c3cc(C(=O)N4CCCC4)n(CCCNc4ncc(C(F)(F)F)cc4Cl)c3C[C@H]2CN1C(=O)c1ccccc1 | 0.362 |
| CC(C)C[C@@H]1NC(=O)[C@@H]2C[C@H](C(=O)NCc3ccc(F)cc3)[C@H](c3cccc(OCCO)c3)N2C1=O | -0.166 |
| C=CCC(OC(C)=O)[C@@H]1[C@@H](N(Cc2cc3ccccc3o2)C(=O)c2cccc3ccccc23)c2cc(OCCCO)ccc2N1C(=O)c1ccc(-c2ccccc2)cc1 (some centres undefined) | -0.113 |
| C#C[C@H](O[Si](C#Cc1ccc(Oc2ccccc2)cc1)(C(C)C)C(C)C)c1ccccc1 | -0.0057 |
| O=C1N[C@@H](Cc2ccccc2)C(=O)N2[C@@H]1C[C@@H](C(=O)O)[C@H]2c1cccc(OCCO)c1 | -0.124 |
| COCCCNC(=O)[C@@]1(C)c2ccccc2C(=O)N(C(C)C)[C@H]1c1ccc(CO)cc1 | 0.0023 |
